Assay results published in the supplement of paper PMC9694430.
Values joined by “and” are separate entries in the source; they are usually repeats but may differ in a detail not shown here. Equal entries are not always repeated.

Columns and labels:
Assay in all cases: thermal shift delta Tm vs DMSO control; higher = stronger stabilization (binding)
Settings in all cases: 12.5 µM; protein concentration 2 µM
[1] = tested on: LOC_OS04G57630-cb004
Procedure, shortened: (§1)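 Rice kinase domain constructs, made in E. coli and purified, were placed in 96-well plates at 2 μM in 19.5 μl of 100 mM potassium phosphate pH 7.5, 150 mM NaCl, 10% glycerol and 5 × SYPRO Orange, with compound in DMSO. A temperature ramp from 25°C to 95°C at 0.05°C/s was used for differential scanning fluorimetry. The melting temperature shift is a triplicate mean compared with DMSO-only protein, derived from Boltzmann fits.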

[2] = tested on: LOC_OS05G07850-cb002
Procedure, shortened: as §1

[3] = tested on: LOC_OS05G16824-cb004
Procedure, shortened: as §1

[4] = tested on: LOC_OS05G28520-cb001
Procedure, shortened: as §1

[5] = tested on: LOC_OS05G30820-cb001
Procedure, shortened: as §1

[6] = tested on: LOC_OS05G43570-cb004
Procedure, shortened: as §1

[7] = tested on: LOC_OS06G16330-cb003
LOC_OS06G16330-cb003, sequence (as listed by the source): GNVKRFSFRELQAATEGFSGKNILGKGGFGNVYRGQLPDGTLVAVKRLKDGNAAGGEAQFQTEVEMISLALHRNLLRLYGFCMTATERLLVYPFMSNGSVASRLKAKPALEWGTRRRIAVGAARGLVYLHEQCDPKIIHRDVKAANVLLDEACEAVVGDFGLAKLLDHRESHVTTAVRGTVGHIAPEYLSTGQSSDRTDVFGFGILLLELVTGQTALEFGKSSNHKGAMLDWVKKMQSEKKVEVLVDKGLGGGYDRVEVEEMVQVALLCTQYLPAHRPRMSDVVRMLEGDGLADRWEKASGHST
Procedure, shortened: as §1

[8] = tested on: T1, LOC_OS06G22820-cb001
T1 sequence (whole entry): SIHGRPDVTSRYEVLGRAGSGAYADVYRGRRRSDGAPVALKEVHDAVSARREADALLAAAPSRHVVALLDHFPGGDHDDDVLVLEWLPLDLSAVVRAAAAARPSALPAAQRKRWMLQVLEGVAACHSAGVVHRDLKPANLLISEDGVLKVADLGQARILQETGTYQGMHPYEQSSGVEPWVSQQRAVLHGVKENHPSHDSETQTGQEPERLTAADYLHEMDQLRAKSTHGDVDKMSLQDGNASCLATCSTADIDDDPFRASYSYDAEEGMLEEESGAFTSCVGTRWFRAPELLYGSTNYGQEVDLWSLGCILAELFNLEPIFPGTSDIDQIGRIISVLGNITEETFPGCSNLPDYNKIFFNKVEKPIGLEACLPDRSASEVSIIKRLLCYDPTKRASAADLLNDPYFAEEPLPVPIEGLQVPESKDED
Procedure, shortened: as §1

[9] = tested on: LOC_OS07G06570-cb004
Procedure, shortened: as §1

[10] = tested on: LOC_OS07G07230-cb001
Procedure, shortened: as §1
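Also: purified Escherichia coli-expressed rice kinase domain construct.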

Row | Compound | thermal shift delta Tm [1] | thermal shift delta Tm [2] | thermal shift delta Tm [3] | thermal shift delta Tm [4] | thermal shift delta Tm [5] | thermal shift delta Tm [6] | thermal shift delta Tm [7] | thermal shift delta Tm [8] | thermal shift delta Tm [9] | thermal shift delta Tm [10]
1 | O=C1NC(=O)/C(=C/c2ccc(-c3ccc(F)cc3O)o2)S1 | 1.54 °C | 6.53 °C | 3.79 °C | 1.52 °C | 1.01 °C | 2.03 °C | 3.28 °C | 2.41 °C | 1.83 °C | 0.13 °C
2 | O=C(NOCC(O)CO)c1cc(Br)c(F)c(F)c1Nc1ccc(I)cc1F (stereo not given) | 0.44 °C | 0.69 °C | 0.91 °C | 0.42 °C | 0.68 °C | 0.96 °C | 0.65 °C | 1.13 °C | 1.14 °C | -0.63 °C
3 | Clc1ccc(Nc2nnc(Cc3ccncc3)c3ccccc23)cc1 [Vatalanib (PTK787) 2HCl] | -0.2 °C | -0.28 °C | -1.81 °C | -0.19 °C | 0.45 °C | 0.05 °C | 0.09 °C | 0.55 °C | 0.43 °C | 0.41 °C
4 | CNC(=O)c1ccc(-c2cnc3ncc(Cc4ccc5ncccc5c4)n3n2)cc1F | 0.55 °C | 0.67 °C | -1.29 °C | 0.04 °C | 0.18 °C | 0.63 °C | -2.08 °C | 0.46 °C | 1.26 °C | 0.89 °C
5 | Cc1cnc(-c2cnc(NCCNc3ccc(C#N)cn3)nc2-c2ccc(Cl)cc2Cl)[nH]1 | -0.09 °C and 0.72 °C | 4.65 °C and 4.93 °C | 1.04 °C and 0.06 °C | 0.2 °C and 0.82 °C | 0.54 °C and 0.26 °C | 0.69 °C and 1.04 °C | -0.09 °C and -0.17 °C | 0.67 °C and 1.04 °C | 0.67 °C and 1.49 °C | 0.25 °C and -0.23 °C
